PubChem BioAssay (NCATS)
Results filed as inconclusive are left out. Calls follow the shape of the dose curve; as a rule, active = well fitted curve in either direction with a large enough effect (not every such curve was filed as active); inconclusive = small, poorly fitted or top-dose-only effect, or another doubt; inactive = flat fitted curve, though single readings scatter.

assay: Stat Signaling Pathway (AID 446); conditions: ME-180 (cervical carcinoma) SIE beta-lactamase reporter, IL-6 stimulated, 5 h; at 17.2 µM (top of the series) unless noted;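 also: ME-180 cervical cancer cells given 40 pM IL-6 alongside compound; SIE-controlled beta-lactamase reporter measured as 460/530 nm FRET emission ratio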
Procedure, shortened: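 Overnight-plated ME-180 cells bearing a STAT Inducible Element beta-lactamase reporter; 5 h co-exposure to compound and 40 pM IL-6; values normalized to 300 pM IL-6 and 125 nM JAK inhibitor controls.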
% is scaled to controls: 0 for no effect and ±100 for the full control effect.

activity, negative = inhibition, inactive:
CCOC(=O)CC1=NC(=O)CS1 4.4%
Cc1cc(=O)oc2cc(OCC(=O)NCc3cccnc3)ccc12 -2.73%
CC1(C)Cc2ccccc2-c2c1c(=O)n(-c1ccccc1)c1nnnn21 2.44%
CCN(CC)C(=O)C1CCN(c2ncnc3c2cnn3-c2ccc(C)cc2C)CC1 -7.04%
COCCNc1oc(-c2ccc(Cl)cc2)nc1C#N -5.03%
CCCNc1ncnc2c1cnn2-c1ccc(OC)cc1 -8.63%
Cc1nc2ccccc2cc1O 5.42%
Cc1cc(C)n(CC2CC(=O)N(c3cc(Cl)cc(Cl)c3)C2=O)n1 (stereo not drawn) 2.96%
Cc1ccc2[nH]c3c(c2c1)CN(C(=O)CN1CC(C)OC(C)C1)CC3 (stereo not drawn) 2.26%
CCC(NC(=O)Nc1ccc(O)cc1)(C(F)(F)F)C(F)(F)F -7.48%
O=C(O)c1cc2sccc2s1 2.27%
CC(C)OC(=O)CC1=NC(=O)CS1 9.47%
COc1ccc(/C=C(/C#N)c2cccnc2)cc1OC 5.95%
CC(=O)N(Cc1ccccc1)c1ccc(C(=O)O)cc1 13.1%
CCOC(=O)Cn1nc(C)c2ccccc2c1=O -2.19%
COc1cccc(C2=CC(c3ccccc3)n3ncnc3N2)c1 (stereo not drawn) -5.76%
COc1ccc(CN2CCC(=O)NC2=O)cc1 9.56%
O=C1C2ON(c3ccccc3)C(c3ccncc3)C2C(=O)N1c1ccc(Br)cc1 (stereo not drawn) -10.2%
